Measured values: PubChem BioAssay
Inconclusive results are not listed. Calls of active or inactive are those of the source. Unless noted, the limit is not given here; nearly all actives have AC50 up to about 30 µM.

What was measured:
[1] = growth inhibition of DIPG glioma cells, dose response, cell-based, JHH-DIPG-1, MIPE4.0, CellTiter-Glo, qHTS (AID 1347062; cut-off not given, nearly all actives have AC50 up to about 27 µM;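 as to AC50: cells exposed to compound for two days before readout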); conditions: JHH-DIPG-1 viability, CellTiter-Glo ATP luminescence
[2] = growth inhibition of DIPG glioma cells, dose response, cell-based, SU-DIPG-IV, MIPE4.0, CellTiter-Glo, qHTS (AID 1347063); conditions: SU-DIPG-IV viability, CellTiter-Glo ATP luminescence;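 also: compound exposure lasted 48 hours before the viability readout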
[3] = SU-DIPG-VI glioma cell viability, MIPE4.0 library, CellTiter-Glo luminescence, qHTS (AID 1347066); conditions: CellTiter-Glo ATP luminescence;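 also: cells exposed to compound for 48 hours before readout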
[4] = JHH-DIPG-1 glioma cell viability, MIPE5.0 library, CellTiter-Glo luminescence, qHTS (AID 1347067; cut-off not given, nearly all actives have AC50 up to about 26 µM;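 also: cells exposed to compound for 48 hours before readout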); conditions: JHH-DIPG-1 glioma viability, CellTiter-Glo ATP luminescence
[5] = SU-DIPG-XXV glioma cell viability, MIPE5.0 library, qHTS (AID 1347068; cut-off not given, nearly all actives have IC50 up to about 30 µM)
[6] = growth inhibition of DIPG glioma cells, dose response, cell-based, SU-DIPG-XIII, MIPE5.0, CellTiter-Glo, qHTS (AID 1347064; cut-off not given, nearly all actives have AC50 up to about 23 µM;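 also: cells exposed to compound for 48 hours before the viability read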); conditions: SU-DIPG-XIII viability, CellTiter-Glo ATP luminescence
[7] = viability loss in pontine glioma line – cell-based, SU-DIPG-XXV, MIPE5.0, CellTiter-Glo, qHTS, dose response (AID 1347065; cut-off not given, nearly all actives have AC50 up to about 26 µM;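 also: cells exposed to compound for 48 hours before ATP readout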); conditions: CellTiter-Glo ATP luminescence
[8] = LFS_MB_P medulloblastoma growth inhibition, cell-based, chromothripsis tumors, cisplatin or BGB combos (AID 1671449; in the data active = inhibition above about 80%;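 also: cells exposed for 96 hours; 0% = vehicle DMSO and 100% = killing by high DMSO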); conditions: LFS_MB_P medulloblastoma cells
[9] = HDN33 neuroblastoma growth inhibition, cell-based, chromothripsis tumors, cisplatin or BGB combos (AID 1671450; in the data active = inhibition above about 80%;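 also: cells exposed to compound for four days; 0% = vehicle DMSO and 100% = cell killing by high DMSO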); conditions: HDN33 neuroblastoma cells, stronger effect = higher value
[10] = ICB984 medulloblastoma cell growth inhibition, synergistic combos for chromothripsis tumors, cisplatin or BGB combos (AID 1671451; call rule not given here;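 also: cells exposed for 96 hours before readout; 0% = vehicle DMSO and 100% = killing by high DMSO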); conditions: ICB984 medulloblastoma cells, drug combinations, stronger effect = higher value
[11] = HTB85 osteosarcoma cell growth inhibition, synergistic combos for chromothripsis tumors, BGB or cisplatin IC20 combos (AID 1671453; in the data active = inhibition above about 80%;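 also: cells exposed for 96 hours before readout; 0% = vehicle DMSO and 100% = high DMSO killing control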); conditions: HTB85 osteosarcoma cells, drug combinations, stronger effect = higher value
[12] = MDA-MB-436 breast carcinoma cell growth inhibition, synergistic combos for chromothripsis tumors, BGB or cisplatin combos (AID 1671458; call rule not given here;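 also: cells exposed for 96 hours; 0% = vehicle DMSO and 100% = killing by high DMSO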); conditions: MDA-MB-436 breast carcinoma growth inhibition, drug combinations, stronger effect = higher value
[13] = growth inhibition of BT084 medulloblastoma cells, cell-based, ICGC_MB145, cisplatin and BGB IC40 combos (AID 1671461; in the data active = inhibition above about 80%;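 also: cells exposed to drugs for 96 hours; 0% = vehicle DMSO and 100% = high DMSO full killing control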); conditions: drug combinations, stronger effect = higher value
[14] = growth inhibition of RCMB18 medulloblastoma cells, cell-based, cisplatin and BGB IC40 combos (AID 1671462; in the data active = inhibition above about 80%;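 also: cells exposed to compound for four days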); conditions: stronger effect = higher value
[15] = growth inhibition of CRL1545 osteosarcoma cells, cell-based, cisplatin and BGB IC20 combos (AID 1671464; in the data active = inhibition above about 80%;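 also: cells exposed to compound for 96 hours before readout; 0% = vehicle DMSO and 100% = high DMSO killing control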); conditions: stronger effect = higher value
[16] = measured here: with BGB IC20 combination, at 0.5 µM
[17] = measured here: with cisplatin IC20 combination, at 0.5 µM

C[C@H](c1ccc(F)cc1CCCC(=O)O)N(c1cc(F)ccc1F)S(=O)(=O)c1ccc(Cl)cc1
outcome [1]: inactive
outcome [2]: inactive
outcome [3]: inactive
outcome [4]: inactive
outcome [5]: inactive

CC/C=C\C[C@H]1C(=O)CC[C@@H]1CC(=O)OC
outcome [1]: inactive
outcome [2]: inactive
outcome [3]: inactive

CC(O)[C@@H]1NC(=O)[C@H](CCCCN)NC(=O)[C@@H](Cc2c[nH]c3ccccc23)NC(=O)[C@H](Cc2ccccc2)NC(=O)[C@@H](NC(=O)[C@H](N)Cc2ccccc2)CSSC[C@@H](C(=O)N[C@H](CO)[C@@H](C)O)NC1=O (stereo partly drawn)
outcome [1]: inactive
outcome [2]: inactive
outcome [3]: inactive

COc1cc(Cl)cn2c(-c3cccc(NC4CNC4)n3)cnc12
outcome [1]: inactive
outcome [3]: inactive

COc1cc(OC)cc(-c2ccc3ncc4ccc(=O)n(-c5ccc(N6CCNCC6)c(C(F)(F)F)c5)c4c3c2)c1
AC50 [1]: 16.6 µM (active)
AC50 [2]: 2.64 µM (active)
AC50 [3]: 13.2 µM (active)

Cc1ccccc1C(C(=O)NC1CCCCC1)N(C(=O)CNc1ccc(C#N)cc1)c1cccc(F)c1 (stereo not drawn)
outcome [1]: inactive
outcome [2]: inactive
outcome [3]: inactive
outcome [4]: inactive
outcome [5]: inactive

O=c1[nH]c(=O)n([C@H]2C[C@H](O)[C@@H](CO)O2)cc1/C=C/Br
outcome [1]: inactive
outcome [2]: inactive
outcome [3]: inactive

C[C@@H](Cc1cc2c(c(C(N)=O)c1)N(CCCO)CC2)NCCOc1ccccc1OCC(F)(F)F
outcome [1]: inactive
outcome [2]: inactive
outcome [3]: inactive

COc1ccc(C(=O)CC2(O)C(=O)Nc3c(Cl)ccc(Cl)c32)cc1 (stereo not drawn)
AC50 [1]: 6.62 µM (active)
AC50 [6]: 11.8 µM (active)
AC50 [7]: 4.17 µM (active)
outcome [3]: inactive
AC50 [4]: 2.63 µM (active)
inhibition ([8]; at 0.5 µM, stronger effect = higher value): -20.8% (inactive)
inhibition ([8]; measured here: combination with BGB IC20, at 0.005 µM): -14.2%
inhibition ([8]; measured here: combination with BGB IC40, at 0.005 µM): -20.5%
inhibition ([8]; measured here: combination with BGB IC40, at 0.05 µM): -14.8%
inhibition ([8]; measured here: combination with cisplatin, at 0.5 µM, stronger effect = higher value): -51.4%
inhibition ([8]; measured here: combination with cisplatin, at 5 µM, stronger effect = higher value): 10.7%
inhibition ([9]; BGB combo, at 5 µM): 63.6%
inhibition ([9]; at 0.5 µM): 28.4% (inactive)
inhibition ([9]; cisplatin combo, at 5 µM): 59.7%
inhibition [9, 16]: 21.3%
inhibition [9, 17]: 16%
inhibition ([9]; single agent, at 5 µM): 93.1%
inhibition ([10]; BGB IC20 combo, at 0.005 µM): -4.85%
inhibition ([10]; BGB IC40 combo, at 0.005 µM): -25.9%
inhibition ([10]; BGB IC40 combo, at 0.05 µM): 11.3%
inhibition ([10]; at 0.5 µM): -24.6% (inactive)
inhibition ([10]; cisplatin combo, at 0.05 µM): 8.85%
inhibition ([10]; cisplatin combo, at 0.5 µM): -32.2%
inhibition ([10]; cisplatin combo, at 5 µM): -25.3%
inhibition ([10]; measured here: 5 uM single agent, at 5 µM): -28.8%
inhibition ([11]; at 0.5 µM): 33.2% (inactive)
inhibition ([11]; measured here: with BGB IC20, at 0.5 µM): 33.1%
inhibition ([11]; measured here: with BGB IC20, at 5 µM): 64.4%
inhibition ([11]; measured here: with cisplatin IC20, at 0.5 µM): 11.7%
inhibition ([11]; measured here: with cisplatin IC20, at 5 µM): 63.8%
inhibition ([11]; single agent, at 5 µM): 88.4%
inhibition ([12]; at 0.5 µM): 2.68% (inactive)
inhibition ([12]; measured here: BGB combination, at 0.5 µM): -5.4%
inhibition ([12]; measured here: BGB combination, at 5 µM): 40.2%
inhibition ([12]; measured here: cisplatin combination, at 0.5 µM): -2.19%
inhibition ([12]; measured here: cisplatin combination, at 5 µM): 64.3%
inhibition ([13]; at 0.5 µM): -18.2% (inactive)
inhibition ([13]; cisplatin combination, at 0.5 µM): 1.77%
inhibition ([13]; cisplatin combination, at 5 µM): 10.6%
inhibition ([13]; measured here: BGB IC40 combination 0.05 uM, at 0.05 µM): 2.03%
inhibition ([13]; single agent, at 5 µM): 40.8%
inhibition ([14]; at 0.5 µM): -4.73% (inactive)
inhibition ([14]; cisplatin combo, at 5 µM): 26.4%
inhibition ([14]; measured here: BGB IC40 combination, at 0.05 µM): -41.1%
inhibition ([14]; measured here: combination with cisplatin, at 0.5 µM): 6.7%
inhibition ([14]; single agent, at 5 µM): 24.9%
inhibition ([15]; at 0.5 µM): 0.14% (inactive)
inhibition [15, 16]: 16.2%
inhibition [15, 17]: -10.3%
inhibition ([15]; single agent, at 0.05 µM): -6.9%
inhibition ([15]; single agent, at 5 µM): 77.7%
